Data on 14 molecules can be found in the supplement of paper PMC6522484.

The subject of experiment [1] is DLD1. In words: cell viability (CellTiter-Glo) relative to plate median (fraction of plate median); higher = more viable cells. The conditions noted are these: 5 µM; treatment time 24 h; reporter: 7TFP. The essentials: (§1)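 Colorectal cancer lines with stably integrated lentiviral TCF/Wnt firefly luciferase reporters received library compounds at a final 5 µM, 24 h after seeding into 384-well plates, for a 24 h exposure. Reported figures are plate-median-normalised firefly luciferase or CellTiterGlo luminescence per well. They average two independent replicates.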
On the technique in general: ATP-based viability assays read luminescence as a measure of living cells.

Another experiment concerns HCT116. The experiment is described as above. To be noted: 5 µM; treatment time 24 h; reporter: TCF4/Wnt. The method, boiled down:
as §1

Experiment [2] has as its system SW480. The experiment is described as above. The conditions noted are these: 5 µM; treatment time 24 h; reporter: 7TFP. The essentials:
as §1

The test system of experiment [3] is DLD1. In words: TCF/Wnt firefly luciferase reporter signal relative to plate median (fraction of plate median); higher = higher Wnt reporter signal. The conditions noted are these: 5 µM; treatment time 24 h; reporter: 7TFP. The method, boiled down: as §1
For experiment [4], the system named is SW480. The description is as above. To be noted: 5 µM; treatment time 24 h; reporter: 7TFP. The method, boiled down:
as §1

± gives the standard deviation of the averaged measurements.

`CC1=C2C(=CO[C@H](C)[C@H]2C)C(O)=C(C(=O)O)C1=O`: the cell viability was found to be 0.939 ± 0.076 in the experiment with DLD1 [1], 1 ± 0.022 in the experiment on HCT116 and 0.923 ± 0.027 in the experiment on SW480 [2]. Further, the results for the “TCF/Wnt firefly luciferase reporter signal” value in the experiment on DLD1 [3] and with SW480 [4] were 0.861 ± 0.13 and 0.9055 ± 0.0035, respectively.

For the molecule `C[C@]12CC[C@H]3[C@@H](CCC4=CC(=O)CC[C@@]43C)[C@@H]1CC[C@@H]2O`, the cell viability with DLD1 [1] was 1.03 ± 0.021; in the experiment with HCT116, 1.15 ± 0.17; with SW480 [2], 1.045 ± 0.0071. The results for the “TCF/Wnt firefly luciferase reporter signal” value with DLD1 [3] and in the experiment with SW480 [4] were 0.967 ± 0.061 and 1.04 ± 0.092, respectively.

On to `CC(C)[N+](C)(CCC(C(N)=O)(c1ccccc1)c1ccccc1)C(C)C`, for which the cell viability in the experiment on DLD1 [1] came to 1.045 ± 0.0071; in the experiment on HCT116, 1.055 ± 0.0071; in the experiment on SW480 [2] it was 0.996 ± 0.0057. Moreover, the “TCF/Wnt firefly luciferase reporter signal” value amounted to 1.02 ± 0.12 with DLD1 [3] and 1.03 ± 0.042 with SW480 [4].

As to `C=C(C)[C@H]1Cc2c(ccc3c(=O)c4c(oc23)COc2cc(OC)c(OC)cc2-4)O1`, the cell viability in the experiment on DLD1 [1] was found to be 1.07 ± 0.12; with HCT116 it was 1 ± 0.041; with SW480 [2] it was 1.12 ± 0.2. Also, the entries for the “TCF/Wnt firefly luciferase reporter signal” value with DLD1 [3] and in the experiment with SW480 [4] were 1.04 ± 0.099 and 0.919 ± 0.13, respectively.

In the case of `COc1cc([C@@H]2c3cc4c(cc3[C@H](OC(C)=O)[C@H]3COC(=O)[C@@H]23)OCO4)cc(OC)c1OC`, the cell viability in the experiment with DLD1 [1] was found to be 0.903 ± 0.098; with HCT116, 0.904 ± 0.027; in the experiment with SW480 [2], 1.02 ± 0.028. Further, the “TCF/Wnt firefly luciferase reporter signal” value with DLD1 [3] came to 0.693 ± 0.014; in the experiment with SW480 [4], 0.867 ± 0.092.

`CCN1C[C@]2(COC)[C@H](O)C[C@H](OC)[C@@]34[C@@H]5C[C@@]6(O)[C@H](OC(=O)c7ccccc7)[C@@H]5[C@@](OC(C)=O)([C@@H]([C@H](OC)[C@H]23)[C@@H]14)[C@@H](O)[C@@H]6OC`: the cell viability was 0.943 ± 0.066 in the experiment with DLD1 [1], 1.04 ± 0.05 in the experiment on HCT116 and 1.02 ± 0.06 in the experiment with SW480 [2]. Also, the “TCF/Wnt firefly luciferase reporter signal” value in the experiment on DLD1 [3] is 0.931 ± 0.057; in the experiment on SW480 [4], 0.955 ± 0.19.

As to `COc1c2c(cc3c1OCO3)CC[N+](C)=C2`, the cell viability turned out to be 0.978 ± 0.046 in the experiment on DLD1 [1], 0.945 ± 0.072 in the experiment on HCT116 and 0.991 ± 0.07 with SW480 [2]. Moreover, the “TCF/Wnt firefly luciferase reporter signal” value in the experiment with DLD1 [3] is 1 ± 0.036; in the experiment on SW480 [4], 1.075 ± 0.0071.

`COc1cc([C@@H]2c3cc4c(cc3[C@H](O)[C@H]3COC(=O)[C@H]23)OCO4)cc(OC)c1OC`: the cell viability in the experiment with DLD1 [1] is 0.903 ± 0.091; in the experiment on HCT116, 0.552 ± 0.075; in the experiment on SW480 [2] it was 0.95 ± 0.14. The figures for the “TCF/Wnt firefly luciferase reporter signal” value in the experiment on DLD1 [3] and in the experiment on SW480 [4] were 0.831 ± 0.34 and 0.783 ± 0.061, respectively.

For the molecule `CCC1(CC)C(=O)C=CNC1=O`, the cell viability with DLD1 [1] was determined as 0.965 ± 0.016; in the experiment with HCT116 it was 0.923 ± 0.025; in the experiment with SW480 [2] it was 0.926 ± 0.013. For the same molecule, the “TCF/Wnt firefly luciferase reporter signal” value in the experiment with DLD1 [3] came out at 1.02 ± 0.09; with SW480 [4], 1.07 ± 0.021.

In the case of `C[C@]12CCC3C(CC[C@H]4C[C@H](OS(=O)(=O)O)CC[C@]34C)C1CCC2=O` (stereo not given in full), the cell viability with DLD1 [1] stood at 1.03 ± 0.021; with HCT116, 1.02 ± 0.079; in the experiment with SW480 [2], 1.04 ± 0.061. Further, the entries for the “TCF/Wnt firefly luciferase reporter signal” value in the experiment on DLD1 [3] and in the experiment with SW480 [4] were 0.755 ± 0.015 and 0.966 ± 0.039, respectively.

With `COc1cc(OC)c2c(c1)O[C@H](c1ccc(OC)c(OC)c1)[C@@H](O)C2`, the cell viability in the experiment on DLD1 [1] was found to be 0.924 ± 0.071; in the experiment on HCT116 it was 0.955 ± 0.047; with SW480 [2] it was 0.973 ± 0.096. The “TCF/Wnt firefly luciferase reporter signal” value in the experiment on DLD1 [3] came out at 0.952 ± 0.023; in the experiment on SW480 [4], 1.01 ± 0.014.

On to `CC[C@H]1CN2CCc3cc(OC)c(OC)cc3[C@@H]2C[C@@H]1C[C@H]1NCCc2cc(OC)c(OC)cc21`, for which the figures for the cell viability in the experiment with DLD1 [1], with HCT116 and in the experiment on SW480 [2] were 0.984 ± 0.094, 0.815 ± 0.3 and 0.902 ± 0.059, respectively. Moreover, the “TCF/Wnt firefly luciferase reporter signal” value in the experiment with DLD1 [3] is 0.615 ± 0.1; in the experiment on SW480 [4], 0.608 ± 0.064.

Consider `C/C=C(/C)C(=O)O[C@H]1CC[C@@]2(C)[C@@H]3CC[C@H]4[C@]5(O)C[C@H](O)[C@@]6(O)[C@@H](CN7C[C@@H](C)CC[C@H]7[C@@]6(C)O)[C@]5(O)C[C@]42O[C@]13O`, for which the figures for the cell viability in the experiment on DLD1 [1], in the experiment with HCT116 and in the experiment on SW480 [2] were 0.9805 ± 0.0064, 0.892 ± 0.06 and 1.04 ± 0.064, respectively. The “TCF/Wnt firefly luciferase reporter signal” value in the experiment on DLD1 [3] amounted to 1.16 ± 0.064; in the experiment with SW480 [4], 1.185 ± 0.0071.

Take `CCOP(=S)(OCC)Oc1ccc2c(C)c(Cl)c(=O)oc2c1`: the cell viability in the experiment on DLD1 [1] was 0.989 ± 0.044; with HCT116, 0.983 ± 0.14; in the experiment on SW480 [2] it was 0.9335 ± 0.005. The “TCF/Wnt firefly luciferase reporter signal” value in the experiment on DLD1 [3] came out at 0.928 ± 0.04; in the experiment on SW480 [4] it was 0.89 ± 0.012.
